ALR H2O2 inh: inhibitors of human sulfhydryl oxidase ALR. P55789. purified ALR, DTT oxidation, H2O2 HRP-luminol luminescence. inhibition, % (concentration not given with the values). hit rate 3.8% among 290,000;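 active = mean replicate inhibition above about 79%, with every replicate also reaching it, limit read from the data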
Target sequence (P55789 whole entry, looked up): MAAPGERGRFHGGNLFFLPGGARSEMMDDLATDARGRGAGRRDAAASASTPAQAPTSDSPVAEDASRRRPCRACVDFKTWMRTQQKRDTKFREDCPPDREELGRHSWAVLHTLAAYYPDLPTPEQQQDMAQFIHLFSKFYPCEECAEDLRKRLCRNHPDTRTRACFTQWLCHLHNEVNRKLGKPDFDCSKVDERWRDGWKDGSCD
CASP6 VEID inh: caspase-6 (human) enzyme inhibition | P55212 | purified caspase-6, Z-VEID-R110 cleavage fluorescence | inhibition, % at 12.5 µM | hit rate 0.53% among 350,000;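 active = mean inhibition across replicates at least about 35%, with every replicate also reaching that limit, limit read from the data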
Target sequence (P55212 24-179 limits assumed): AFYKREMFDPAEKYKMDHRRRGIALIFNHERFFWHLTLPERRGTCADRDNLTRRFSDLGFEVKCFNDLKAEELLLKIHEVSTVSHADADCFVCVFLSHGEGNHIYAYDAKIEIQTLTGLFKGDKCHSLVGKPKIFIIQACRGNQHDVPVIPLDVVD
Target sequence (P55212 194-293 limits assumed): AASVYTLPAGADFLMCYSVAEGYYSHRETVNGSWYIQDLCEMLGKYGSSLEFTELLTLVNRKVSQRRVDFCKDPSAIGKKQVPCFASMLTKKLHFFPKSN
Env fusion inh: blocks HIV Env-driven cell-cell fusion; HeLa-JRFL Env/CEM21 cell fusion, luciferase; inhibition, % at 12.3 µM; hit rate 1.1% among 360,000;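 active = mean replicate inhibition score of at least 50 and every replicate individually at or above 50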
CFTR F508del cor: correctors of CFTR F508del function in bronchial epithelial cells; CFBE cells, YFP halide quenching; stimulated with forskolin plus potentiator P3; % fluorescence drop versus neutral controls; activity (quench increase), % at 7.58 µM; hit rate 0.36% among 350,000;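 active = mean added fluorescence quench of at least 8% versus neutral control, with both replicates also reaching 8%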;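 also: cells transiently co-express mutant CFTR-F508del with the halide-sensitive YFP; corrector assay measuring rescue of mutant channel to the surface after 24 h compound exposure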
PglD DTNB: inhibitors of Campylobacter jejuni PglD acetyltransferase. hit rate 0.098% among 360,000. inhibition, % at 12.5 µM. purified PglD enzyme, DTNB colorimetric CoA detection; in the data active = inhibition above about 16%, passing the limit was not always enough
NSD2 inh: inhibitors of human histone methyltransferase NSD2; NSD2 peptide methylation, AlphaScreen, 120 min; inhibition, % at 12.5 µM; hit rate 0.54% among 310,000; AID 743445; in the data active = inhibition above about 50%
Numbers stand for hits; - = inactive; ? = inconclusive; . = not tested or not shown; [ ] = another dose, or the depositor's remark. Rows were chosen to be rich in hits. Some 4.1% of all compounds tested hit in one or more screens of this group.

SMILES | ALR H2O2 inh | CASP6 VEID inh | Env fusion inh | CFTR F508del cor | PglD DTNB | NSD2 inh
COc1cc(/C=C2/C(=O)NN(c3cccc(C)c3)C2=O)cc([N+](=O)[O-])c1O | . | - | - | - | . | -
O=[N+]([O-])c1ccc(NCCN2CCOCC2)c([N+](=O)[O-])c1 | - | 42 | - | - | - | -
COc1ccc(-c2cn3c(C)c(C(=O)Nc4cccc(NC(C)=O)c4)sc3n2)cc1 | - | . | 71 | . | - | -
CCS(=O)(=O)CCSc1nc2ccccc2s1 | 99 | . | . | . | - | -
Cn1c(O)c(/C=N/Nc2ccccc2)c(=O)n(C)c1=O | 100.2 | - | - | . | . | -
CCOC(=S)SCC(=O)Nc1nc(-c2ccc(Br)cc2)cs1 | 98.6 | - | - | - | . | -
O=C(N/N=C/c1ccccn1)c1ccc(N/N=C/c2ccccn2)cc1 | 99.2 | - | - | . | . | -
C[C@H]1CCCCO[C@H](CN(C)C(=O)c2ccncc2)[C@@H](C)CN([C@@H](C)CO)C(=O)c2cc(NS(C)(=O)=O)ccc2O1 | . | - | - | - | - | .
CC1CCN(Cc2c(C(=O)N/N=C/c3cc(Br)ccc3O)nnn2-c2nonc2N)CC1 | . | - | 60 | ? | - | -
C=CCn1c(-c2ccc(OC)cc2)nc2ccccc21 | - | . | . | . | . | -
C[C@@H]1CN([C@@H](C)CO)C(=O)Cc2cc(N(C)C)ccc2O[C@@H]1CN(C)C(=O)Nc1ccc2c(c1)OCO2 | . | - | - | - | - | .
CCOC(=O)C1CCCN(C(=O)c2ccc3c(c2)C(C)(C)CCC3(C)C)CC1 (configuration not stated) | . | - | 60 | - | - | -
CC1Cc2cc(-c3csc(N)n3)ccc2O1 (configuration not stated) | . | - | - | - | - | -
O=C1CC(=O)Nc2cc(S(=O)(=O)Nc3cccc(C(F)(F)F)c3)ccc2N1 | - | - | - | - | - | -
COc1cc(CNCc2ccncc2)cc(Br)c1OCc1ccccc1F | - | . | 67 | . | - | -
O=C(O)c1ccc(N/N=C/C2=C(N3CCOCC3)C(=C\c3ccccc3)/CC2)cc1 | 97 | - | - | - | - | -
O=C(CSc1nc2ccccc2s1)NC1CCS(=O)(=O)C1 (configuration not stated) | 90 | . | . | . | - | -
COc1ccccc1S(=O)(=O)N(C)C[C@H]1OCc2ccccc2-c2c(n(C)c3ccccc23)C(=O)N([C@@H](C)CO)C[C@@H]1C | . | - | - | - | - | .
CC(C)NC(=O)N(C)C[C@@H]1OCCCC[C@@H](C)Oc2ccc(NS(=O)(=O)c3ccc(F)cc3)cc2C(=O)N([C@@H](C)CO)C[C@H]1C | . | - | - | - | - | .
Cc1cc(=O)[nH]c2sc(C(=O)N3c4ccccc4CC3C)c(N)c12 (configuration not stated) | 97.9 | - | - | - | . | -
FC(F)(F)c1cccc(NC(=S)NCc2ccc(Cl)cc2)c1 | - | . | 64 | . | . | -
CC1(C)Nc2ccccc2N(CC(=O)N2CCCCC2)C1=O | 98 | . | . | . | . | -
O=C(CCSc1nc2cc(Cl)ccc2o1)N1CCOCC1 | 98.6 | . | - | . | - | -
Cc1ccccc1S(=O)(=O)N1C[C@H](O)COC[C@@H]2O[C@@H](CC(=O)NCc3ccccc3Cl)CC[C@H]21 | . | - | - | - | - | .
CCCc1nc2sc3c(c2c(=O)[nH]1)CCCC3 | - | - | - | - | . | -
SMILES | ALR H2O2 inh | CASP6 VEID inh | Env fusion inh | CFTR F508del cor | PglD DTNB | NSD2 inh
COc1ccc(-c2nnc(SCc3nnc(-c4ccccc4)o3)n2-c2ccccc2)cc1 | - | . | - | . | - | -
COCC(=O)Nc1ccc2c(c1)C(=O)N(C)[C@H]1CC[C@H](CC(=O)Nc3ccccc3OC)O[C@@H]1CO2 | . | - | - | - | - | .
CCN1CCN(C(=O)c2ccc(CN(c3ccccc3)S(=O)(=O)c3ccccc3)cc2)CC1 | . | - | - | . | - | -
CC(C)NC(=O)Nc1ccc2c(c1)C(=O)N([C@@H](C)CO)C[C@H](C)[C@H](CN(C)C(=O)Nc1ccc(F)cc1)O2 | . | - | 70[16.7 µM] | - | - | .
C=CCOc1ccc(CNCc2cccnc2)cc1OCC | 94 | - | - | . | - | -
O=S(=O)(c1ccccc1F)N1CC[C@@H]2[C@H]1c1cc(-c3ccc(F)cc3)ccc1N[C@@H]2CO | . | - | . | - | - | .
COc1ccc(S(=O)(=O)NCCc2ccc(F)cc2)cc1 | . | . | - | . | - | -
Cc1ccc(N2NC(=O)/C(=C\c3cc4c(cc3[N+](=O)[O-])OCO4)C2=O)cc1C | 94.0 | . | . | . | - | -
CN1C(=O)c2cc(NC(=O)c3ccc(F)c(F)c3)ccc2OC[C@@H]2O[C@H](CC(=O)N3CCOCC3)CC[C@H]21 | . | - | - | - | - | .
COc1ccc(S(=O)(=O)Nc2ccc3c(c2)CC(=O)N([C@@H](C)CO)C[C@@H](C)[C@@H](CN(C)S(=O)(=O)c2ccc(C)cc2)O3)cc1 | . | . | - | - | - | .
COc1ccccc1NC(=O)c1cc2c(CO)cnc(C)c2oc1=Nc1ccc(OC)c(OC)c1 | - | - | - | - | - | -
COc1ccc(NC(=O)Nc2ccc3c(c2)CC(=O)N([C@@H](C)CO)C[C@@H](C)[C@H](CN(C)Cc2ccc(-c4ccccc4)cc2)O3)cc1 | . | - | - | - | - | .
Cc1ccccc1S(=O)(=O)Oc1cccc2c(O)cccc12 | 99 | - | - | - | - | -
NS(=O)(=O)c1ccc(Nc2nc(-c3ccc(F)cc3)cs2)cc1 | - | - | - | - | - | -
O=C(NCc1ccc2c(c1)OCO2)c1cc(-c2ccccc2Cl)on1 | - | . | - | . | - | -
COc1ccc(C[C@@H]2CCn3cc(nn3)COC[C@H](C(C)C)NC2=O)cc1 | . | - | - | . | . | .
Cc1ccc2[nH]c(C)c(/C=C/c3cc[n+](C)cc3)c2c1 | 99 | - | 60 | - | - | -
COc1cc(C2C(C(=O)OC(C)C)=C(C)Nc3[nH]c(=O)[nH]c(=O)c32)ccc1O (configuration not stated) | 79 | . | . | . | . | -
C[C@@H]1CN([C@@H](C)CO)C(=O)c2cc(C#CCN(C)C)cnc2O[C@H]1CN(C)C(=O)c1cccc(F)c1 | . | - | - | - | - | .
CCOC(=O)N1CCC(NC(=O)c2cc(S(=O)(=O)N3CCC4(CC3)OCCO4)ccc2F)CC1 | 99.5 | . | - | . | - | -
Cc1noc(C)c1S(=O)(=O)N(C)C[C@H]1Oc2ccc(NC(=O)Nc3ccc(C(F)(F)F)cc3)cc2CC(=O)N([C@@H](C)CO)C[C@H]1C | . | . | - | - | - | .
O=C(O)c1ccccc1NC1CCCCC1NS(=O)(=O)c1ccccc1 (configuration not stated) | . | - | - | - | - | -
CN(C)C(=O)c1ccc(-c2ccc([C@H]3[C@@H](CO)N4C(=O)CN(C(=O)C5CCCC5)C[C@H]34)cc2)cc1 | . | - | . | - | . | .

High-throughput results deposited in PubChem BioAssay by Broad Institute.
